Measurements as given in the supplement of paper PMC10981050.
Where “and” joins values, the source holds several entries; their conditions need not be identical. Identical values can stand only once. Counter-ions that a name gives are not always drawn.

Columns and labels:
Assay in all cases: cell viability relative to vehicle control; higher = less cytotoxic
Details in all cases: 10 µM
K562 = tested on: K562
In short: (§1)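 After removal of identity-inconsistent compounds, the Selleck bioactive, kinase and epigenetic probe libraries were screened on CRISPR-edited mutant clones and isogenic wild-type clones of four leukaemia lines. Plates were 384-well, each well holding 2000 cells in 50 µL medium and receiving a single 10 µM acoustically dispensed dose. CellTiter-Glo luminescence was read 48 h later, after the supernatant was taken off. Genedata Screener was used to express viability as percent of the on-plate vehicle control.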

MARIMO = tested on: MARIMO
In short: as §1

MOLM14 = tested on: MOLM14
In short: as §1

OCI-AML2 = tested on: OCI-AML2
In short: as §1

SMILES | cell viability (K562; SRSF2 genotype: SRSF2 P95H/wt) | cell viability (K562; SRSF2 genotype: SRSF2 wt/wt) [%] | cell viability (MARIMO; SRSF2 genotype: SRSF2 P95H/wt) [%] | cell viability (MARIMO; SRSF2 genotype: SRSF2 wt/wt) [%] | cell viability (MOLM14; SRSF2 genotype: SRSF2 P95H/wt) [%] | cell viability (MOLM14; SRSF2 genotype: SRSF2 wt/wt) [%] | cell viability (OCI-AML2; SRSF2 genotype: P95H/wt) [%] | cell viability (OCI-AML2; SRSF2 genotype: wt/wt) [%]
C[C@@]12N[C@@H](Cc3ccccc31)c1ccccc12 [(-)-MK 801 maleate] | 105% and 106% | 108 | 101 | 100 | 100 | 112 | 98.3 | 90.7
O=C(/C=C/c1ccccc1)OC[C@H]1O[C@@H](O[C@@H]2OC=C[C@H]3[C@H](O)[C@@H]4O[C@]4(CO)[C@@H]23)[C@H](O)[C@@H](O)[C@@H]1O [Picroside I] | 99.3% and 101% | 105 | 98.8 | 98.7 | 101 | 103 | 104 | 100
OC1CC2CCC(C1)N2 (stereo unspecified) [Nortropine Hydrochloride] | 101% and 98.7% | 101 | 102 | 107 | 97.2 | 102 | 105 | 94.8
O=c1[nH]c2ccc(Cl)cc2c(N[C@@H]2CN3CCC2CC3)c1-c1nc2ccccc2[nH]1 | 2.58% and 2.45% | 0.48 | 0.55 | 0.36 | 0.07 | -0.01 | 0.04 | 0.75
O=C(O[C@H]1C[N+]2(CCCOc3ccccc3)CCC1CC2)C(O)(c1cccs1)c1cccs1 [Aclidinium Bromide] | 104% and 98.9% | 101 | 108 | 111 | 103 | 106 | 106 | 106
COc1ccc(C(=O)N2CCCC2=O)cc1 [Aniracetam] | 105% and 106% | 110 | 107 | 109 | 110 | 109 | 118 | 106
C[C@@H]1CCC=C2C(=O)C[C@H]3OOC(C)(C)[C@H]3[C@]21C [Nardosinone] | 85.3% and 82.5% | 83.5 | 84.7 | 92.8 | 89.8 | 91.4 | 92.9 | 102
CC(=O)Nc1ccc(OC[C@](C)(O)C(=O)Nc2ccc([N+](=O)[O-])c(C(F)(F)F)c2)cc1 [Andarine (GTX-007)] | 103% and 99% | 107 | 98.4 | 105 | 106 | 105 | 97.1 | 95.8
O=c1[nH]c2ccccc2o1 [2-Benzoxazolinone] | 100% and 89.3% | 96.7 | 97.2 | 102 | 98.4 | 104 | 91.5 | 94.2
CCC12C=CCN3CC[C@@]4(c5ccc(OC)cc5N(C)[C@H]4[C@@](O)(C(=O)OC)[C@@H]1OC(C)=O)[C@@H]32 (stereo partly specified) [Vindoline] | 96.8% and 99.8% | 99.4 | 101 | 107 | 105 | 105 | 103 | 116
CC(C)(C)c1cc(C=C(C#N)C#N)cc(C(C)(C)C)c1O [Tyrphostin 9 (SF 6847)] | 14.4% and 18.5% | 18.5 | 23.8 | 23.8 | 17.7 | 12.2 | 5.2 | 11.5
COc1cc(C)[nH]c(=O)c1CNC(=O)c1c(C)n([C@H](C)C2CCOCC2)c2ccccc12 | 111% and 102% | 94.9 | 106 | 118 | 103 | 101 | 106 | 104
Cn1c(COP(=O)(NCCBr)NCCBr)cnc1[N+](=O)[O-] | 102% and 109% | 103 | 39.3 | 56 | 29.1 | 12.8 | 29.4 | 40.1
COc1cc2c3c(c1OC)-c1ccccc1C[C@H]3N(C)CC2 [Nuciferine] | 102% and 108% | 102 | 102 | 108 | 102 | 104 | 96.3 | 106
O=C/C=C/c1ccccc1 [Cinnamaldehyde] | 97.5% and 92.8% | 94.3 | 92 | 95.3 | 96.1 | 98.9 | 102 | 102
Cl[TeH]1(Cl)(Cl)OCCO1.N | 86.8% and 76.3% | 75 | 78 | 83.5 | 71.3 | 74.3 | 76.1 | 84.1
O=c1cccc2n1C[C@@H]1CNC[C@H]2C1 [Cytisine] | 107% and 100% | 92.9 | 93.3 | 107 | 97.7 | 102 | 94.3 | 104
CC(C)[C@]12O[C@H]1[C@@H]1O[C@]13[C@]1(O[C@H]1C[C@H]1C4=C(CC[C@@]13C)C(=O)OC4)[C@@H]2O [Triptolide] | 5.55% and 15% | 8.7 | 10.4 | 6.31 | 2.33 | 0.54 | 5.79 | 16
C=C1CC[C@H]2[C@@H](C=C(C)C(=O)[C@@]3(O)C[C@H](C)[C@H](O)[C@@H]3[C@H]1O)C2(C)C [Lathyrol] | 94.9% and 95.9% | 96.9 | 92.5 | 102 | 97.1 | 96.8 | 105 | 99
c1c2c(cc3c1OCO3)-c1cc3ccc4c(c3c[n+]1CC2)OCO4 [Coptisine chloride] | 83.7% and 89.7% | 84.2 | 95.4 | 99.8 | 96.2 | 94.3 | 84.5 | 91.7
CC(C)OC(=O)[C@H](C)N[P@](=O)(CO[C@H](C)Cn1cnc2c(N)ncnc21)Oc1ccccc1 [Tenofovir Alafenamide (GS-7340)] | 100% and 106% | 97.3 | 93.8 | 91.2 | 87 | 90.6 | 31.5 | 53.6

SMILES | cell viability (K562; SRSF2 genotype: SRSF2 P95H/wt) | cell viability (K562; SRSF2 genotype: SRSF2 wt/wt) [%] | cell viability (MARIMO; SRSF2 genotype: SRSF2 P95H/wt) [%] | cell viability (MARIMO; SRSF2 genotype: SRSF2 wt/wt) [%] | cell viability (MOLM14; SRSF2 genotype: SRSF2 P95H/wt) [%] | cell viability (MOLM14; SRSF2 genotype: SRSF2 wt/wt) [%] | cell viability (OCI-AML2; SRSF2 genotype: P95H/wt) [%] | cell viability (OCI-AML2; SRSF2 genotype: wt/wt) [%]
CC(NC(C)(C)C)C(=O)c1cccc(Cl)c1 (stereo unspecified) [Amfebutamone (Bupropion) HCl] | 86.7% and 90.3% | 95.6 | 87.9 | 94.1 | 95.1 | 95.6 | 93.1 | 90.5
Cc1cc(C(=O)CN2CCCC2)c(C)n1-c1ccc(F)cc1 | 93.7% and 94% | 89.1 | 80.6 | 98.2 | 83.7 | 94.7 | 88.4 | 85.8
CN1C2CCC1CC(O)C2 (stereo unspecified) [Tropine] | 105% and 98.9% | 97.2 | 104 | 110 | 99.5 | 103 | 94.5 | 108
C=CC1CN2CCC1CC2C(O)c1ccnc2ccccc12 (stereo unspecified) [Cinchonine.cdx] | 98.1% and 107% | 102 | 105 | 105 | 95.8 | 104 | 120 | 99.7
CN1C2CC(OC(=O)C(CO)c3ccccc3)CC1C(O)C2 (stereo unspecified) [Raceanisodamine] | 107% and 103% | 107 | 99 | 111 | 100 | 107 | 99.6 | 104
Cc1sc2c(c1C)C(c1ccc(Cl)cc1)=N[C@@H](CC(=O)OC(C)(C)C)c1nnc(C)n1-2 | 53.8% and 59.9% | 61.5 | 22.3 | 30.9 | 15.9 | 11.6 | 17.5 | 30.2
O=[N+]([O-])c1ncc[nH]1 [Azomycin (2-Nitroimidazole)] | 102% and 103% | 101 | 101 | 101 | 95.3 | 100 | 97.8 | 96.8
COc1ccc(/C=C/c2cc(OC)cc(OC)c2)cc1 [3,4',5-Trimethoxy-trans-stilbene] | 26.9% and 46.4% | 39.7 | 47.5 | 35.7 | 15.3 | 6.3 | 38.2 | 36.4
C[C@]12CCC(=O)C(O)=C1CC[C@@H]1[C@@H]2CC[C@]2(C)C(=O)CC[C@@H]12 [Formestane] | 96.6% and 94.4% | 102 | 93.2 | 107 | 107 | 103 | 104 | 112
COc1cc(C2OCC3C(c4cc(OC)c(OC5OC(CO)C(O)C(O)C5O)c(OC)c4)OCC23)cc(OC)c1OC1OC(CO)C(O)C(O)C1O (stereo unspecified) [Eleutheroside E] | 104% and 98.2% | 101 | 97.3 | 97.9 | 98.5 | 107 | 102 | 112
COC(=O)c1ccccc1C(=O)OC [Dimethyl phthalate] | 86.9% and 85.8% | 84 | 85.6 | 93.4 | 87.5 | 85.8 | 89.5 | 80.7
C=C1C[C@@H]2[C@H](CC[C@]3(C)C(=O)CC[C@@H]23)[C@@]2(C)C=CC(=O)C=C12 [Exemestane] | 93.7% and 96.7% | 100 | 82.8 | 92.6 | 80.3 | 94.3 | 90.2 | 91.2
COCC1(CO)C(=O)C2CCN1CC2 (stereo unspecified) | 35.9% and 43.5% | 63.5 | 65.3 | 57.5 | 9.18 | 3.69 | 14.8 | 15.9
N#CC(C#N)=NNc1ccc(OC(F)(F)F)cc1 | 16.2% and 15.8% | 19.2 | 31.8 | 28 | 14.5 | 11.2 | 2.85 | 8.68
C[C@@H]1O[C@@H](O[C@H]2C[C@@H](O)[C@]3(CO)[C@H]4[C@H](O)C[C@]5(C)[C@@H](C6=CC(=O)OC6)CC[C@]5(O)[C@@H]4CC[C@]3(O)C2)[C@H](O)[C@H](O)[C@H]1O [Ouabain] | 10.4% and 12.3% | 12.4 | 10.7 | 4.01 | 3.34 | 0.78 | 0.73 | 2.79
c1csc(-c2ccc(-c3cccs3)s2)c1 [2,2':5',2''-Terthiophene] | 95.8% and 89.3% | 97.1 | 88.1 | 100 | 91.7 | 98.7 | 84.6 | 85.4
CC(=O)OC12COC1CC(O)C1(C)C(=O)C(O)C3=C(C)C(O)CC(O)(C(OC(=O)c4ccccc4)C21)C3(C)C (stereo unspecified) [10-DAB (10-Deacetylbaccatin)] | 103% and 110% | 103 | 109 | 108 | 111 | 105 | 105 | 98.3
COc1cc([C@@H]2c3cc4c(cc3[C@@H](O)[C@H]3COC(=O)[C@H]23)OCO4)cc(OC)c1O [4'-Demethylepipodophyllotoxin] | 36.4% and 51% | 51.2 | 26.8 | 31.3 | 13.4 | 6.99 | 20.9 | 24.2
CC[C@H]1CN2CC[C@H]1C[C@H]2[C@H](O)c1ccnc2ccc(OC)cc12 [Hydroquinine] | 102% and 101% | 103 | 97.5 | 111 | 87.8 | 106 | 100 | 110
CCC1=C[C@H]2CN3CCc4c([nH]c5ccccc45)[C@](C(=O)OC)(C2)[C@H]13 [Catharanthine] | 92.4% and 94% | 95.2 | 81 | 86.6 | 87.8 | 95.5 | 92 | 96.2
CN(C)C1C(=O)C(C(N)=O)=C(O)C2(O)C(=O)C3=C(O)c4c(O)cccc4C(C)(O)C3CC12 (stereo unspecified) [Tetracycline hydrochloride] | 84.5% and 91.2% | 90.4 | 90.7 | 96.3 | 102 | 98.3 | 89.3 | 95.9
